Most compounds without a hit are left out; they make up all but 5.3% or so of the library.
Marburg entry inh = Marburg virus entry inhibition. AID 540276. 300,000 tested, 1.8% active. Marburg virus pseudotyped entry inhibition, cell reporter. Potency, µM (doses to about 37.8 µM), without a hit: at the top dose activity change, negative = inhibition, hits mostly inhibitors; calls by dose curve; tested in HEK293 cells
Vaccinia mCherry = inhibitors of vaccinia virus infection (mCherry reporter signal). Vaccinia virus mCherry reporter infection, fluorescence. Potency, µM (doses to about 36.5 µM), inactives show top-dose activity change, negative = inhibition, usual class: inhibitors. 310,000 tested, 0.63% active. AID 720579; calls by dose curve; tested in A549 cells; note: nearly all actives have a fitted effect of over 35% in size
Vaccinia Venus = vaccinia inhibition (Venus reporter); Vaccinia virus Venus reporter expression, fluorescence; 330,000 tested, 0.46% active; Potency, µM (top dose mostly 36.5 µM), for the others: at the highest dose activity change, negative = inhibition, usual class: inhibitors; calls by dose curve; tested in A549 cells; note: nearly all actives have a fitted effect of over 30% in size
LASV entry inh = Lassa virus entry inhibition; Lassa virus pseudotype entry inhibition, cell reporter; Potency, µM (doses to about 37.9 µM), for inactives: at the top dose activity change, negative = inhibition, hits mostly inhibitors; 300,000 tested, 1.2% active; calls by dose curve; tested in HEK293 cells; note: nearly all actives have a fitted effect of over 50% in size
FMDV inh = antivirals against foot and mouth disease virus. Potency, µM (series often up to 57.9 µM), inactives show top-dose activity change, negative = inhibition, hits mostly inhibitors. AID 1159524. 410,000 tested, 1.2% active. FMDV antiviral cell-based qHTS; calls by dose curve; tested in HEK293T cells; note: read-out not given here; nearly all actives have a fitted effect of over 45% in size
HCV inhibitor = inhibitors of hepatitis C virus infection. Huh7.5.1 HCVcc-Cre infection, luciferase reporter, 44 h. Potency, µM (highest dose often 41.8 µM), inactives show at the highest dose activity change, negative = inhibition, actives largely listed as inhibitors. 340,000 tested, 3.4% active. AID 651820; active = well fitted inhibition curve with a large enough effect; inconclusive = small, poorly fitted or top-dose-only effect, or another doubt; inactive = no such curve, though single readings can be large or run the other way
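Luciferase read-out (15 sec integration) after a 15 min room-temperature substrate step quantifies HCVcc-Cre infection. Cells, 1,000 per well, had compound added 4 h post-plating, then virus at ~0.5 moi, and were cultured 44 h.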
* hit, by the source's call; i = inactive; u = inconclusive; x = no result shown; [ ] = dose if it differs, or a comment. % is set by controls: 0 for no effect and ±100 for the full control effect; potency is the fitted concentration of half-maximal effect.

SMILES | Marburg entry inh | Vaccinia mCherry | Vaccinia Venus | LASV entry inh | FMDV inh | HCV inhibitor
Cc1cc2nc(-c3cccc(NC(=O)CSc4ccc(Cl)cc4)c3)oc2cc1C | u | -23.2% | -20.1% | 3.3%[46.1 µM] | 24.4% | x
Nc1nn2c(-c3ccccc3)cc(=O)[nH]c2c1N=Nc1ccc(Br)cc1 | x | 15.8µM* | u | x | -3.1% | 4.1%
CCOC(=O)N1CCN(C(=O)CN(Cc2ccc(Cl)cc2)S(=O)(=O)c2ccc(C)cc2)CC1 | -22.6% | x | x | 8.2µM* | u | u
CN(Cc1ccc(Cl)cc1Cl)C(=O)c1cccc(S(=O)(=O)NCc2ccccc2)c1 | -54.4% | u | -23.8% | -8.0% | 15.1% | -25.0%
CC(C)=CCCC(C)=CCON=C1C[C@@H](O)[C@@H](O)[C@@H]2[C@H]3C(=O)N(C[C@@H]4CCCO4)C(=O)[C@@H]3CC[C@H]12 | 21.6%[14.2 µM] | x | x | x | x | x
O=C(c1ccoc1)N1CCC2(CC1)Oc1ccc(Cl)cc1C(=O)C21CC(c2ccccc2)=NO1 (centres undefined) | x | i | -21.2% | x | -24.8% | 11.2µM*
Cc1cc2nn(-c3ccc(F)cc3)nc2cc1NC(=O)c1cccc2c(Cl)cccc12 | -0.5%[46.1 µM] | -23.8% | -14.9% | 30.2%[46.1 µM] | 10.8% | x
Clc1ccc(-n2ncc3c(N4CCCC4)ncnc32)cc1 | u | -1.6% | -11.1% | u | 10µM* | 41.9%
CCCSC1=NC2(CCN(C(=O)NC3CCCCC3)CC2)N=C1c1ccc(OC)cc1 | x | -23.6% | -21.0% | -28.0%[46.1 µM] | -19.3% | x
Oc1ccc(CNc2ccccc2F)c2cccnc12 | u | 10µM* | 10µM* | u | -20.9% | 11.2µM*
Cc1ccc(-n2ncc3c(N4CCC5(CC4)OCCO5)ncnc32)c(C)c1 | x | -1.6% | -7.2% | x | 39.8µM* | u
CCN1/C(=C/c2sc(-c3ccccc3C)c[n+]2C)Sc2ccccc21 | u | u | u | u | 11.2µM* | 3.55µM*
CN(c1ccc(F)cc1)S(=O)(=O)N1CCCC(C(=O)NCCc2ccccc2)C1 (centres undefined) | x | -8.4% | -9.2% | -29.1%[46.1 µM] | -13.9% | x
O=C(NCc1ccco1)c1cc(-c2ccccc2)c(N2CCOCC2)s1 | u | u | -26.2% | -3.1% | -24.5% | 8.91µM*
CCCCCC(=O)Nc1ccc(C2C(=O)c3ccccc3C2=O)cc1 | x | x | x | x | 54.1% | 2.51µM*
Cc1ccc(C)c(NS(=O)(=O)c2cc(C(=O)NCCSC3CCCCC3)ccc2C)c1 | -17.6% | u | -26.7% | -40.6% | -13.3% | u
Cc1ccc2[nH]c3c(N4CCCCCC4)ncnc3c2c1 | 1.4% | x | x | x | x | 3.16µM*
Cc1cccc(NC(=O)c2cc(Cl)ccc2[N+](=O)[O-])c1 | u | 6.31µM* | u | -9.2% | -9.8% | -28.5%
N=c1ccn2c(n1)OC1C(O)C(CO)OC12 (centres undefined) | x | 28.2µM* | u | x | 2.9% | -29.2%
NC(=S)N/N=C1\CC(n2nnnc2-c2ccccc2)C2COC1O2 (centres undefined) | x | x | x | x | 10.8% | 14.9%
COCC(=O)Nc1cc(C(=O)N2CCc3c(Cl)cccc3C2)c2c(c1)nc(-c1ccncc1)n2C | x | i | 0.0% | x | -2.9% | x
Cc1c(C(=O)Nc2ccc(F)cc2)oc2ccc(S(=O)(=O)N3CCCCCC3)cc12 | x | -26.5% | -29.9% | -7.0%[46.1 µM] | 28.2µM* | x
CC(C)(C)c1csc(NC(=O)CCS(=O)(=O)c2ccc(F)cc2)n1 | x | 7.08µM* | 7.94µM* | x | u | x
COc1cccc(NC(=O)N(Cc2c[nH]c3ccccc23)C2CCCCC2)c1 | u | -9.5% | -7.7% | -16.0%[46.1 µM] | 13.2% | x
COC(=O)Cc1[nH]n(-c2nc3ccccc3s2)c(=O)c1C(C)=Nc1ccc(Cl)cc1 | x | x | x | x | 1µM* | -1.7%
SMILES | Marburg entry inh | Vaccinia mCherry | Vaccinia Venus | LASV entry inh | FMDV inh | HCV inhibitor
Nc1nc(N)c2nc(CNc3ccc(C(=O)N[C@@H](CCC(=O)O)C(=O)O)cc3)cnc2n1 | x | -13.1% | -1.4% | x | -16.0% | x
Cc1ccc(S(=O)(=O)n2nc(OC(=O)c3c(-c4ccccc4Cl)noc3C)cc2N)cc1 | 0.0% | i | -19.2% | -8.4% | u | 9.2%
COCCn1c(=O)[nH]c2cc(C(=O)NCCCN3CCN(c4ccc(F)cc4)CC3)ccc2c1=O | -2.9% | x | x | 5.8% | u | 10µM*
O=C(Nc1ccc(CN2CCCCC2)cc1)Nc1ccc(Br)cc1Cl | 10µM* | -2.9% | -26.2% | u | -10.5% | 15.8µM*
O=C(Nc1cccc(S(=O)(=O)N2CCCC2)c1)c1ccco1 | x | x | x | x | -18.7% | u
CCS(=O)(=O)c1ccc(C(=O)Nc2ccccc2)c(Cl)c1Cl | u | x | -25.4% | 3.0% | u | -8.7%
CC(C)(C)c1ccc(-c2nc(NC(=O)CSc3ncnc4sc5c(c34)CCCC5)ns2)cc1 | u | -11.3% | -5.4% | 17.3%[46.1 µM] | -8.6% | x
C[C@@]12C(=O)OC(=O)[C@]1(C)C1CCC2O1 | x | 1.12µM* | 1.26µM* | x | u | 0.501µM*
CC(=O)c1c(C)[nH]c(C(=O)Nc2ccc(C)cn2)c1C | 2µM* | i | -15.7% | 2.06µM* | -85.2% | 3.0%
COc1ccc(C(C(=O)NC2CCCCC2)N(C(=O)CCl)c2ccc(C)cc2)cc1 (centres undefined) | u | -1.5% | -25.8% | u | u | 0.562µM*
CCC(C)NC(=O)CSc1nc2cc3c(cc2c(=O)n1Cc1ccco1)OCO3 (centres undefined) | 21.2%[46.1 µM] | 2.6% | 5.8% | 7.2% | 8.5% | -3.9%
Cn1c(COc2ccccc2O)[n+](C)c2ccccc21 | x | i | -10.4% | x | -0.1% | -9.0%
CCCC1=C(C(=O)OCC)C(c2cccs2)C(C#N)=C(N)O1 (centres undefined) | 6.3% | -19.5% | -11.1% | 11.5% | -21.8% | 17.9%
CCCCCCCSc1cc(OC)c(CCN(C)C)cc1OC | u | u | 10µM* | u | -17.1% | u
CCCC(=O)N1CCN(c2ccc(NC(=S)NC(=O)c3cccc(C)c3)cc2)CC1 | u | -7.0% | 4.4% | u | 15.8µM* | 7.08µM*
O=C(O)c1cc(N/N=C/c2ccc(N3CCOCC3)cc2)ccc1Cl | x | x | x | x | 14.1µM* | 28.6%
CCOc1cc(C2c3c(n[nH]c3C)C(=O)N2c2ccc(Br)cc2)ccc1O (centres undefined) | 0.6% | -5.8% | -2.6% | 0.7% | -1.5% | 25.1µM*
